Tests used:
Test in all cases: log2 ratio of Biotin-Ahx-Ub-VS probe labelling (fragment/DMSO); higher = less target engagement (more negative = stronger competition), active = hit call of the paper (q ≤ 0.05, log2 ratio ≤ -1)
Details in all cases: compound concentration: 200 uM; treatment time: 3 h
[1] = molecular target: USP9X (UniProt Q93008)
Procedure, shortened: (§1)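 Labelled DUBs from HEK293T lysate were NeutrAvidin-enriched, digested with LysC and trypsin, and run by diaPASEF LC-MS/MS. Before that, each 495 µg sample in Tris/CHAPS/IGEPAL buffer with protease inhibitors was treated in triplicate with fragment at 200 µM or vehicle for 3 h, then with Biotin-Ahx-Ub-VS at 0.5 µM final for 1 h. Values are average log2 ratios of fragment over vehicle by unpaired t-test, based on global-median-normalised Spectronaut label-free quantities from proteins with ≥2 unique peptides.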

[2] = molecular target: UniProt O00487
Procedure, shortened: as §1

[3] = molecular target: UniProt O00507
Procedure, shortened: as §1

[4] = molecular target: UniProt P51784
Procedure, shortened: as §1

[5] = molecular target: T1, UniProt Q5T2D3
T1 sequence (whole entry): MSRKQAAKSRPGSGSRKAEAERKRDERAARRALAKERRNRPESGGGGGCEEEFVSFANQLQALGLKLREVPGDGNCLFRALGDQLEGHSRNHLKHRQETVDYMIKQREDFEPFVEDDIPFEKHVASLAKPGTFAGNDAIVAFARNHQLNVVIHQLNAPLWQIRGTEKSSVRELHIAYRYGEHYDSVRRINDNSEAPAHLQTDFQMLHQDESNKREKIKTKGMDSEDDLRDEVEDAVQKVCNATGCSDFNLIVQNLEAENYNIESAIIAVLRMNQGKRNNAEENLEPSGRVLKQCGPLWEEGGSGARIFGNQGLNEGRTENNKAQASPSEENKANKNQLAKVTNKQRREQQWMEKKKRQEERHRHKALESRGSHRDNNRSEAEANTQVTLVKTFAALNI
Procedure, shortened: as §1

[6] = molecular target: T2, UniProt Q8TE49
T2 sequence (whole entry): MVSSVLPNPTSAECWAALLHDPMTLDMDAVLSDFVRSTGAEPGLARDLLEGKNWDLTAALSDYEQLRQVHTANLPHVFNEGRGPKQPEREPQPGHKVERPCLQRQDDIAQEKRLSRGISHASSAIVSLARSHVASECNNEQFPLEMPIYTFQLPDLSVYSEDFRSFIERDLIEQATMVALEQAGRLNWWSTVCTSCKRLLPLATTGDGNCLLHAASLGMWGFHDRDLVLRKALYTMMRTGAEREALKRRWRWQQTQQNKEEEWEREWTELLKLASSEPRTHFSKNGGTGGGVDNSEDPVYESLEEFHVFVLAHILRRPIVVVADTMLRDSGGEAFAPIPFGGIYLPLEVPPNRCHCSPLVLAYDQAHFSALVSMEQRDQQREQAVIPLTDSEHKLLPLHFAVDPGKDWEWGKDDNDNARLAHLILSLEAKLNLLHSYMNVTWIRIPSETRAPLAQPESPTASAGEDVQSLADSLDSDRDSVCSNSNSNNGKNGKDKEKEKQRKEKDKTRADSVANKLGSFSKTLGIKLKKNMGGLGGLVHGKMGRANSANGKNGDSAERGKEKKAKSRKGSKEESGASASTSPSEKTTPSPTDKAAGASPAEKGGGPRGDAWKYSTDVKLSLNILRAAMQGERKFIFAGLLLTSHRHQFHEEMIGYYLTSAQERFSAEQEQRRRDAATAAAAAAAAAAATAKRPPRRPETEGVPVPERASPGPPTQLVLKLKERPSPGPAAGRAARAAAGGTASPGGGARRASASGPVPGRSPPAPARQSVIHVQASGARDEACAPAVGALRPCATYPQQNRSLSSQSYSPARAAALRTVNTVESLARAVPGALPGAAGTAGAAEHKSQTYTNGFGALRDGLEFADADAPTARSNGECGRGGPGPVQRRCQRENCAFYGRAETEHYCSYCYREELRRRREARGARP
Procedure, shortened: as §1

[7] = molecular target: T3, UniProt Q9P2H5
T3 sequence (whole entry): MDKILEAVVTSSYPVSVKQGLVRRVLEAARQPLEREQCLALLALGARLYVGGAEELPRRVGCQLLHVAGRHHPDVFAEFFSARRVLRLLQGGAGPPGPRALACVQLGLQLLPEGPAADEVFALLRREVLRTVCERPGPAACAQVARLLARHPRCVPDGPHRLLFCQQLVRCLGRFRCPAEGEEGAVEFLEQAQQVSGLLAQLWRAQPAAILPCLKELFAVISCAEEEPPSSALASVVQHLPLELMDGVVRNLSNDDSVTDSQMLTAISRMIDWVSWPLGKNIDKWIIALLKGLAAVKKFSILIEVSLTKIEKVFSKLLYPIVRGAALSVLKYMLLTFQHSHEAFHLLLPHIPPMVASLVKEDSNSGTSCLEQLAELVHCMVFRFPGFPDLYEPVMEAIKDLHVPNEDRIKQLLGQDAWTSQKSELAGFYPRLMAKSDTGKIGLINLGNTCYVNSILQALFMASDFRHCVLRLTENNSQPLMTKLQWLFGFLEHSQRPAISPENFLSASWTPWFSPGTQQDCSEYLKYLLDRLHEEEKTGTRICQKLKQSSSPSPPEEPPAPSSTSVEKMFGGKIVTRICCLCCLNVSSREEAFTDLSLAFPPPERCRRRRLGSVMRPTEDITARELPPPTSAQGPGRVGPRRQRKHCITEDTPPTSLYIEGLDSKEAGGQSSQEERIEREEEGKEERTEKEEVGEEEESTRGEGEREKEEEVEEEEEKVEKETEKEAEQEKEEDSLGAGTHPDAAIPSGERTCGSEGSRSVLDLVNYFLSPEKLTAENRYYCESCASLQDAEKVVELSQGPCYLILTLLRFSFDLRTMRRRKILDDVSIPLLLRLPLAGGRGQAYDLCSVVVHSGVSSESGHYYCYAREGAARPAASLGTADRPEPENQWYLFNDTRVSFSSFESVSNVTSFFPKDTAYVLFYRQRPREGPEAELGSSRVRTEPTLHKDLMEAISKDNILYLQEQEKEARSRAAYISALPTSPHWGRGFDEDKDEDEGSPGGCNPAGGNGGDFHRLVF
Procedure, shortened: as §1

[8] = molecular target: T4, UniProt Q9UGI0
T4 sequence (whole entry): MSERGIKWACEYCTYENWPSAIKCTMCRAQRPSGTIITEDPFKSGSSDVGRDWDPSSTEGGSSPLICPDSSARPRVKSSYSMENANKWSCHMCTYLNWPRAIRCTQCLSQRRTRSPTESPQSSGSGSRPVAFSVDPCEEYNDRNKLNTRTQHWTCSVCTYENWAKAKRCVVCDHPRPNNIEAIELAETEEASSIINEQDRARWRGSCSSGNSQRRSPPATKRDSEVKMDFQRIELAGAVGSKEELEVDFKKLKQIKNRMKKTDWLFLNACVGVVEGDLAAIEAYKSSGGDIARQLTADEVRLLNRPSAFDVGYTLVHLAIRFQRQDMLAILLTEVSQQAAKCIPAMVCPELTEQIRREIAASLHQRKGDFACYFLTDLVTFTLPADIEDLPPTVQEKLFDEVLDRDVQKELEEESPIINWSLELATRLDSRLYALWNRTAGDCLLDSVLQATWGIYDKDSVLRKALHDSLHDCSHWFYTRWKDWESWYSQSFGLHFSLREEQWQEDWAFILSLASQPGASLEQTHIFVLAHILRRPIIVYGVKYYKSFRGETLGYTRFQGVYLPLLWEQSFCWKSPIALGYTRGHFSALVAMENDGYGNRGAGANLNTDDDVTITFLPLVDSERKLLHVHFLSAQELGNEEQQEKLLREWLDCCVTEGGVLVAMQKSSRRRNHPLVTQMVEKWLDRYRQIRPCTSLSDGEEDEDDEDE
Procedure, shortened: as §1

[9] = molecular target: T5, YOD1 (UniProt Q5VVQ6)
T5 sequence (whole entry): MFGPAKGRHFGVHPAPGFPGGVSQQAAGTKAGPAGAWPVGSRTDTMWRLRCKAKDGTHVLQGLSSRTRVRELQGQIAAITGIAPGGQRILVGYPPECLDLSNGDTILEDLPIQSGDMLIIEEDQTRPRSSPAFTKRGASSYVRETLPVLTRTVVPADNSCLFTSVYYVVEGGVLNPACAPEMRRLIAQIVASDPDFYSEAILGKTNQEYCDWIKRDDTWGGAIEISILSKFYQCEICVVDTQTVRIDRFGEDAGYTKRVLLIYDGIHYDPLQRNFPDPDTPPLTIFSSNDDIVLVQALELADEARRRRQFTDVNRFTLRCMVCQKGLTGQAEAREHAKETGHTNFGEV
Procedure, shortened: as §1

Measured: log2 ratio of Biotin-Ahx-Ub-VS probe labelling

USP9X, sequence (Q93008 whole entry, the tested form may be a part): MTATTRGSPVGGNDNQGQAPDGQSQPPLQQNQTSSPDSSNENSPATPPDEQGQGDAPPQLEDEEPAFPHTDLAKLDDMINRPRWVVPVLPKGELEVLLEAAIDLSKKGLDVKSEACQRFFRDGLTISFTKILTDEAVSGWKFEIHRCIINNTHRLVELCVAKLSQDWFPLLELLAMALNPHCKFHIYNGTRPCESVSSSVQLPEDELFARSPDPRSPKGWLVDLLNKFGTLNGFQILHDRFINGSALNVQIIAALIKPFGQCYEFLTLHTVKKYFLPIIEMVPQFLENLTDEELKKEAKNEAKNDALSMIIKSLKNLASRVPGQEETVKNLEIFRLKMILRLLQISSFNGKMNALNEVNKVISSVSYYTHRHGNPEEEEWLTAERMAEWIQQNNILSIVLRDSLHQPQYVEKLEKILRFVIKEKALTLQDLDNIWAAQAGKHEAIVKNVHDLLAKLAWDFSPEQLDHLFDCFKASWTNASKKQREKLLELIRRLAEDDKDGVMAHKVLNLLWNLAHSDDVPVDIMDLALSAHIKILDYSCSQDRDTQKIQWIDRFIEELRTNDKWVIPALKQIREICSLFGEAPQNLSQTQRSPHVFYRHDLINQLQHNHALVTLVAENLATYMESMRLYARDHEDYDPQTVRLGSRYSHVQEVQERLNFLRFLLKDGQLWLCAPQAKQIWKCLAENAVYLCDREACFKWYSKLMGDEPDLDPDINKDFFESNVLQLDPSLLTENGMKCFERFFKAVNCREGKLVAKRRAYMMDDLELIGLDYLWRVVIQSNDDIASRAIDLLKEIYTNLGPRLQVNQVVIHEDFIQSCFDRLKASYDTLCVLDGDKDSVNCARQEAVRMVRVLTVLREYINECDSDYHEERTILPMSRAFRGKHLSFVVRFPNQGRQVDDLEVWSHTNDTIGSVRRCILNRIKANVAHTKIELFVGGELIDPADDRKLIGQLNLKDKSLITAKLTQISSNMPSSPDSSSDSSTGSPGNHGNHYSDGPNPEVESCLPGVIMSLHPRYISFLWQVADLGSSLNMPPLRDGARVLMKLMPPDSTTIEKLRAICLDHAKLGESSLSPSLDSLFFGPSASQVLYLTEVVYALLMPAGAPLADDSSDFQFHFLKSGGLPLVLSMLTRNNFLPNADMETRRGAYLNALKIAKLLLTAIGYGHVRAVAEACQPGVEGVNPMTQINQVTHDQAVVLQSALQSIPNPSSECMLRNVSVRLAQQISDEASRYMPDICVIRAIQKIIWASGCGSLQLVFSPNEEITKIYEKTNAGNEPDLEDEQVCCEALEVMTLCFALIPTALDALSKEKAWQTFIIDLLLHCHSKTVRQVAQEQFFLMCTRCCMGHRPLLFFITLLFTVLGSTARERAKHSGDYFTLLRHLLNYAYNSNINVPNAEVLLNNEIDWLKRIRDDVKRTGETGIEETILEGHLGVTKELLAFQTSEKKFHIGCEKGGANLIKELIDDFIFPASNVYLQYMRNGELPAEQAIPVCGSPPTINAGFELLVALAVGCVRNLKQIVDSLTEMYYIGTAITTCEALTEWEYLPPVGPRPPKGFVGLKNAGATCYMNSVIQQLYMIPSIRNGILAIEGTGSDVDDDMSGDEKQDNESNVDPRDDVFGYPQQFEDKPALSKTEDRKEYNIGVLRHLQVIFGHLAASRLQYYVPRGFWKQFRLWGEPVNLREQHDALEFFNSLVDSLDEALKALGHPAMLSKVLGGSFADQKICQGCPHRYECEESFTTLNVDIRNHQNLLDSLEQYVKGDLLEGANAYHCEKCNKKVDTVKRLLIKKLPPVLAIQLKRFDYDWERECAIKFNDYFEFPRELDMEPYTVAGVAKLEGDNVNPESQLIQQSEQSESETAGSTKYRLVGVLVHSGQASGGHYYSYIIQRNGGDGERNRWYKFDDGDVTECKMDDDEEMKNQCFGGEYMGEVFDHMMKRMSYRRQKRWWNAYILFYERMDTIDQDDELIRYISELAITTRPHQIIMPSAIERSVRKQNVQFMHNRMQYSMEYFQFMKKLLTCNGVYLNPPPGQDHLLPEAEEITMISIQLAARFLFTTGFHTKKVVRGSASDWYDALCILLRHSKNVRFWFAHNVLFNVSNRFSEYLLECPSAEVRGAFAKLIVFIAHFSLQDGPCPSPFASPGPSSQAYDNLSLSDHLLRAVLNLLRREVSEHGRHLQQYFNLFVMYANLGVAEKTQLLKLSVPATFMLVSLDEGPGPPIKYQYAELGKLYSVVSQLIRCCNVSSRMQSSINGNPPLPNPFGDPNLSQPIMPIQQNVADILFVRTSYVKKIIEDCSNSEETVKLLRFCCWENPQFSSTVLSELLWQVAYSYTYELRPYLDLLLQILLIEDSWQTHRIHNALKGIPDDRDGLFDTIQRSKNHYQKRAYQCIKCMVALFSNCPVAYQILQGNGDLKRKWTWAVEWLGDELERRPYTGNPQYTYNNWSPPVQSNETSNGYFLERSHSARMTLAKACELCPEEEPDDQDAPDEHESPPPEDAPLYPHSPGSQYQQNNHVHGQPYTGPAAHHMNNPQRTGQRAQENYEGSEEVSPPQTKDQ
UniProt P51784, sequence (P51784 whole entry): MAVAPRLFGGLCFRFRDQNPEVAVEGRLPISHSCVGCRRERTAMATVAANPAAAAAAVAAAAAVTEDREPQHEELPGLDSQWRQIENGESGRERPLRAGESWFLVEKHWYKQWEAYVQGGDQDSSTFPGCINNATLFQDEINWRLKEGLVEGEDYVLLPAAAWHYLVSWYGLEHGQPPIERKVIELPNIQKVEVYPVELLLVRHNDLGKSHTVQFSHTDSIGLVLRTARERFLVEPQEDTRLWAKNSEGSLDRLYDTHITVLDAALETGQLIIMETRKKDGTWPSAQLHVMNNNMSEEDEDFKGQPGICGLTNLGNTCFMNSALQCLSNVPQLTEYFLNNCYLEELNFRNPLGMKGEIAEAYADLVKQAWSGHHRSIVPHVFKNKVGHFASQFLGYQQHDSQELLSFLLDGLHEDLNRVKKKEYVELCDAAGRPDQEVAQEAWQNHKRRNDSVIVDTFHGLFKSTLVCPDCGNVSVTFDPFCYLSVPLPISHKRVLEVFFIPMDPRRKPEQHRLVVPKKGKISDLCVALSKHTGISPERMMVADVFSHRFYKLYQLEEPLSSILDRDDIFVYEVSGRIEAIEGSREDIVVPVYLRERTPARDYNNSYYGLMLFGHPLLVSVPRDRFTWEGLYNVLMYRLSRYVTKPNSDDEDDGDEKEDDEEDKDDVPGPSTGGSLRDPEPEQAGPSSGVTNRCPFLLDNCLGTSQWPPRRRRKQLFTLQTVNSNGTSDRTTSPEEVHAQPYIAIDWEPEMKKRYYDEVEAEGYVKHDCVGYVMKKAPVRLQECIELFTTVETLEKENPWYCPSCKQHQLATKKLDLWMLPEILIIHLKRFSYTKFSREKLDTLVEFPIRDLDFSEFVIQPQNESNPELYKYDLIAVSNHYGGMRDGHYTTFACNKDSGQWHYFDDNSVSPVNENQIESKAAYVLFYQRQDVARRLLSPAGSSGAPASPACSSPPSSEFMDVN
UniProt O00487, sequence (O00487 whole entry): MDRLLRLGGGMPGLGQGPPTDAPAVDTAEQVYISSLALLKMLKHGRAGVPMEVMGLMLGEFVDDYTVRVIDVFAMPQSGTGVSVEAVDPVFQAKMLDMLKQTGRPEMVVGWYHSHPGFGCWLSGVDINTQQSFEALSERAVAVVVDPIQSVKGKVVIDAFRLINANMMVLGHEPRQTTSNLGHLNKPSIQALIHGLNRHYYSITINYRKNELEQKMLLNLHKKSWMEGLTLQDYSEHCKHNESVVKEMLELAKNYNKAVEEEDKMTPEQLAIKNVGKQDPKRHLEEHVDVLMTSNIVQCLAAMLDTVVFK

Cc1cccnc1NC(=O)C1CCN(C(=O)CCl)CC1.Cl
inactive: [1] -0.327 | [2] 0.014 | [3] -0.282 | [4] -0.0141 | [5] -0.408 | [6] -0.254 | [7] -0.348 | [8] -0.465 | [9] -0.214

From the supplement of paper PMC11732987, “Enantioselective OTUD7B fragment discovery through chemoproteomics screening and high-throughput optimisation” (Communications Chemistry, 2025)
